Pf growth 48h: Primary qHTS for delayed death inhibitors of the malarial parasite plastid, 48 hour incubation; P. falciparum luciferase growth in erythrocytes, 48 h; Potency, µM (top dose mostly 28.7 µM), hits mostly inhibitors; 310,000 compounds, 5.9% hits; AID 504832, 2011
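Luminescence readout; reporter = integrated firefly luciferase in P. falciparum. RBC culture at 2% hematocrit, 0.1% parasitemia final, 37 C/5% CO2; decreased signal taken as growth inhibition.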
AmpC no deterg: qHTS Inhibitors of AmpC Beta-Lactamase (assay without detergent). AmpC nitrocefin hydrolysis, absorbance 480 nm, 0.0001% Triton. Potency, µM (doses to about 57.1 µM), actives largely listed as inhibitors. 330,000 compounds, 0.52% hits; further: nearly all actives have a fitted effect of over 20% in size
Target sequence (P00811 whole entry, looked up): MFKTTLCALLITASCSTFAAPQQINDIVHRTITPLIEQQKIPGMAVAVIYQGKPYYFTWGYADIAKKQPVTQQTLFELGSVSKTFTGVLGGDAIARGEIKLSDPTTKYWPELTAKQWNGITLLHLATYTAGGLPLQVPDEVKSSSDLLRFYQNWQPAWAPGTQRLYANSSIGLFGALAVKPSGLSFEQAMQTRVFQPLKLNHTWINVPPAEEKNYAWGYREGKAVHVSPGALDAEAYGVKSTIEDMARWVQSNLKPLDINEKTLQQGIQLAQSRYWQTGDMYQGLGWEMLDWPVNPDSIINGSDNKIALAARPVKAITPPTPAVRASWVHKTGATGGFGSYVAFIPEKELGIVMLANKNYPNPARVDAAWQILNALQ
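AmpC (5.3 nM in the dispensed reagent) in 20 mM phosphate pH 7.0 with 0.01% (detergent screen) or 0.0001% Triton X-100 was preincubated with compounds for 15 min at room temperature. Nitrocefin was then added from an 800 uM solution, and hydrolysis was followed at 480 nm.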
AmpC inh detg: qHTS Inhibitors of AmpC Beta-Lactamase (assay with detergent). P00811. AmpC hydrolysis of nitrocefin, absorbance 480 nm, 0.01% Triton. AID 485294, 2010. Potency, µM (highest dose often 114 µM), hits mostly inhibitors. 370,000 compounds, 0.041% hits; further: nearly all actives have a fitted effect of over 25% in size
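AmpC (5.3 nM in the dispensed reagent) in 20 mM phosphate pH 7.0 with 0.01% (detergent screen) or 0.0001% Triton X-100 was preincubated with compounds for 15 min at room temperature. Nitrocefin was then added from an 800 uM solution, and hydrolysis was followed at 480 nm.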
Sm TGR inh: qHTS Assay for the Inhibitors of Schistosoma Mansoni Peroxiredoxins; AID 485364, 2010; Potency, µM (series often up to 114 µM), hits mostly inhibitors; purified TGR, DTNB reduction, TNB absorbance 405 nm; 360,000 compounds, 3% hits; Schistosoma mansoni thioredoxin glutathione reductase (TGR), Q962Y6; further: nearly all actives have a fitted effect of over 60% in size
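TGR 20 nM + NADPH 100 uM (dispensed conc.), cpd preinc 15 min RT; start with NADPH (500 uM addition) then DTNB (15 mM addition). Kinetic TNB absorbance, 405 nm filter. Four-parameter Hill fit across titration.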
SARS PLpro yeast: qHTS of Yeast-based Assay for SARS-CoV PLP; Potency, µM (highest dose often 32.9 µM), actives largely listed as activators; S. cerevisiae expressing SARS-CoV PLpro, growth rescue; 330,000 compounds, 0.19% hits; calls by dose curve; further: nearly all actives have a fitted effect of over 55% in size
Pf growth 96h: Primary qHTS for delayed death inhibitors of the malarial parasite plastid, 96 hour incubation; AID 504834, 2011; Potency, µM (highest dose often 28.7 µM), hits mostly inhibitors; 320,000 compounds, 6.9% hits; P. falciparum luciferase reporter growth, 96 h
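P. falciparum expressing integrated firefly luciferase grown in erythrocytes (2% hematocrit, 0.05% parasitemia final) with compounds for 96 hours at 37 C, 5% CO2. Growth inhibition read as loss of luminescence after adding luciferase detection reagent.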
A number is an active result; n = inactive; u = inconclusive; x = not tested or not shown; [ ] = another dose, or the depositor's remark. In the library only some 12% were active in any assay of this set; here they are far more common. Unless noted, the call rests on the fitted dose curve; in most records, active means well fitted curve in the direction sought with a large enough effect; inconclusive means small, poorly fitted or top-dose-only effect, or another doubt; inactive means no such curve, though single readings can be large; an effect the other way counts as inactive or inconclusive.

SMILES | Pf growth 48h | AmpC no deterg | AmpC inh detg | Sm TGR inh | SARS PLpro yeast | Pf growth 96h
Cc1csc(N2CCN(c3cc4nc(-c5ccncc5)[nH]c4cc3Cl)CC2)n1 | u | n | n | n | n | u
C/C=C\C(=O)Nc1cccc(C2=NOC3(C2)C[C@@H](C(N)=O)N(C(=O)CC(c2ccccc2)c2ccccc2)C3)c1 (stereo partly specified) | 10.4µM | n | n | n | n | 13.1µM
CC1CC(C)CN(Cc2nc(N)nc(Nc3ccccc3)n2)C1 (stereo unspecified) | u | n | n | n | n | 10µM
CCOC(=O)CSc1nc2sc3c(c2c(=O)n1-c1ccc(C)cc1)CCN(C)C3 | 4.7µM | n | n | n | n | 2.3µM
CCOC(=O)C1C(=O)NC(C)C1c1ccccc1 (stereo unspecified) | n | n | n | n | n | u
CCc1cc2c(Nc3ccc(O)cc3)nc(C)nc2s1 | n | n | n | n | n | n
O=C(NCc1ccccc1)c1ccc(CS(=O)Cc2ccc(Cl)cc2)o1 (stereo unspecified) | n | n | n | u | n | n
Cc1cccc(NC2=C/C(=N/S(=O)(=O)c3cccs3)c3ccccc3C2=O)c1 | 0.52µM | n | n | n | n | n
CC(NC(=O)c1ccco1)C(c1cccs1)N1CCN(c2ccccc2F)CC1 (stereo unspecified) | u | n | n | n | n | x
Cc1ccc2nc(C3CCN(S(=O)(=O)c4ccc5ccccc5c4)CC3)[nH]c2c1 | u | x | n | n | x | u
C1CCC(C(CC2CCCCN2)C2CCCCC2)CC1 (stereo unspecified) | 3.7µM | n | n | n | n | 4.15µM
Cc1cccc(NC(=O)CSC2=Nc3ccccc3C3=NC(CCC(=O)NCc4ccc(F)cc4)C(=O)N23)c1 (stereo unspecified) | x | x | n | n | x | x
C#CCOCCOCCOCCNc1nc(N2CCN(C(=O)CCCCCCCCCCNC(=O)[C@@H](CCC(=O)O)n3cc(CCCCCN)nn3)CC2)nc(N2CCN(C(=O)CCCCCCCCCCNC(=O)[C@H](CCCCN)n3cc(C[C@@H](C)CC)nn3)CC2)n1 | 5.86µM | n | n | n | n | u
Cc1ccc2c(c1)nnn2C1CCN(CC(=O)c2ccc(Cl)cc2)CC1 | u | n | u | n | n | n
COC(=O)c1sccc1S(=O)(=O)N1CCN(c2ccccc2)CC1 | x | x | n | n | x | x
O=C(O)C1C2C=CC(C2)C1C(=O)OCc1ccccc1 (stereo unspecified) | n | n | n | n | n | 9.3µM
CCCNS(=O)(=O)c1ccc(CCC(=O)Nc2cc(Cl)ccc2Oc2ccccc2)cc1 | 13µM | n | u | n | n | n
COc1ccccc1CC(NC(C)=O)C(=O)NC1CCN(C(=O)Nc2cccc(F)c2)CC1 (stereo unspecified) | n | n | n | n | n | 1.3µM
C[C@@H]1CC[C@H](O)/C=C/C(=O)O[C@H](C)CC[C@H](O)/C=C/C(=O)O1 | u | n | n | n | n | 10µM
Cn1c(=O)c2c(nc(SCC(=O)NCc3ccc4c(c3)OCO4)n2Cc2ccccc2)n(C)c1=O | n | n | u | n | n | n
N=c1ccn(Cc2ccc([N+](=O)[O-])cc2)cc1 | 4.1µM | n | n | n | n | u
Cc1ccc(C)c(COC(=O)c2cccc(S(=O)(=O)N3CCCC3)c2)c1 | u | n | u | n | n | n
Cc1ccc(-n2c(/C=C/c3ccc4c(c3)OCO4)nc3ccccc3c2=O)cc1 | u | n | n | n | n | u
C=CCNC(=O)COc1ccc(N(C)S(=O)(=O)c2ccc(NC(C)=O)cc2)cc1 | n | n | n | n | n | n
CCCCN(C(=O)C1CSC2(C)CCC(=O)N12)c1c(N)n(CC(C)C)c(=O)[nH]c1=O (stereo unspecified) | u | n | u | n | n | n
SMILES | Pf growth 48h | AmpC no deterg | AmpC inh detg | Sm TGR inh | SARS PLpro yeast | Pf growth 96h
CCCOc1ccccc1/C=C1\SC(N)=NC1=O | u | n | n | n | u | 11.7µM
CC[C@]12c3[nH]c4cc(CCC(=O)N(C)C)ccc4c3CCN1C(=O)[C@@H](CC(=O)NCc1ccco1)C[C@@H]2C(=O)N1CCN(C(=O)C2CC2)CC1 | x | n | x | x | n | x
O=C(/C=C1\C(=O)Nc2ccccc21)/C=C1\C(=O)Nc2ccccc21 | n | n | n | 13µM | n | u
CCN(CC(=O)Nc1cccc(OC)c1)C(=O)c1cnc(Cl)c(Cl)c1 | n | n | n | n | n | n
CCOCc1cc(CN2CCC(CCC(=O)NC3CC3)CC2)ccc1OC | n | n | n | n | n | 9.3µM
OC(CNCCc1ccccc1)COc1ccc(OCC(O)CNCCc2ccccc2)cc1 (stereo unspecified) | 1.7µM | n | n | n | n | 3.7µM
COC(C(=O)Nc1ccnn1C1CCN(Cc2cnn(C(C)C)c2)CC1)c1ccccc1 (stereo unspecified) | u | n | n | n | n | n
CC(C)CCn1c(=O)c2ccccc2n2c(CCl)nnc12 | u | n | n | 3.2µM | n | u
CCOc1cc(/C=C2/C(=N)N3C(=NC2=O)SN=C3S(=O)(=O)CC)ccc1OC(=O)c1ccco1 | n | n | n | n | n | 10.4µM
CN(C(=O)C1CCOC1)c1nnc(-c2ccncc2)s1 (stereo unspecified) | n | n | n | n | n | u
CC(=O)Nc1ccccc1C(=O)C(=O)Nc1ccc(C(=O)NCC2CCCO2)cc1 (stereo unspecified) | n | n | n | n | n | n
COc1cc(CN(C)Cc2cccc3ccccc23)cc([N+](=O)[O-])c1O | n | n | u | n | n | u
CC[C@@H](C)[C@H](NC(=O)OC(C)(C)C)c1nnc(S(=O)(=O)Cc2cc(C)ccc2C)o1 | n | u | 11.2µM | 2.82µM | n | n
CC(C)n1ncc2c(C(=O)NCCc3ccc(F)cc3)cc(C3CC3)nc21 | 9.28µM | n | n | n | n | u
CCCC1=[N+](CC(=O)c2ccccc2)CCn2cccc21 | n | n | n | n | n | n
Cc1cc(C)cc(-n2c(SCC(=O)Nc3ccccc3F)nc3c(oc4ccccc43)c2=O)c1 | x | x | n | n | x | x
COc1cccc(NC(=O)CSc2nc(=O)[nH]c3c2CCCC3)c1 | x | x | n | n | x | x
Cn1c(C(=O)NCc2ccc3c(c2)OCO3)cc2sccc21 | x | n | n | n[11.4 µM] | n | x
O=C1CCCc2sccc2N1 | n | n | n | n | n | 3.3µM
COc1ccc(-n2c(/C=C/c3ccc4c(c3)OCO4)nc3ccccc3c2=O)cc1 | u | n | u | n | n | 9.28µM
COC(=O)c1ccc(CSc2ncnc3c2nnn3-c2ccc(OC)cc2)o1 | n | n | n | n | n | 9.28µM
COc1ccc(S(=O)(=O)N[C@@H](CSCc2ccccc2)C(=O)O)cc1 | n | n | n | 39.8µM | n | n

Screening results from PubChem.
